# Reference: the supplement of paper PMC10681739
# Assays:
# ETS1 [1] = molecular target: T1, ETS1 (UniProt P14921); experiment: ETS1 binding intensity (PBM fluorescence), ETS1 alone (arbitrary fluorescence units); higher = stronger binding; details: ETS1 concentration 1 nM; RUNX1 concentration 0 nM
# T1 sequence: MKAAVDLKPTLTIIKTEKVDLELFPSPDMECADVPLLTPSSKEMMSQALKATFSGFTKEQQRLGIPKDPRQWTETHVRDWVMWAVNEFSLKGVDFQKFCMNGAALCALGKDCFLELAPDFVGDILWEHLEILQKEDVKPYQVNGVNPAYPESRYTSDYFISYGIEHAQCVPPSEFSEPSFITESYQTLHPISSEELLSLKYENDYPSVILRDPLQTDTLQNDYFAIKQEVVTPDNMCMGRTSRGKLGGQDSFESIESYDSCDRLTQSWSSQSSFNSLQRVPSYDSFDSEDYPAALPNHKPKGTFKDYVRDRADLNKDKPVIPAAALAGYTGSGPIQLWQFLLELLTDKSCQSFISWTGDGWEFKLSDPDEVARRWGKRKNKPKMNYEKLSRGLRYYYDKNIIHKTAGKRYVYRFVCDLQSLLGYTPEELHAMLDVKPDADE
# RUNX1 [2] = molecular target: RUNX1 (UniProt Q01196); experiment: RUNX1 binding intensity (PBM fluorescence), RUNX1 alone (arbitrary fluorescence units); higher = stronger binding; details: RUNX1 concentration 2 nM; ETS1 concentration 0 nM
# RUNX1, sequence (Q01196 whole entry): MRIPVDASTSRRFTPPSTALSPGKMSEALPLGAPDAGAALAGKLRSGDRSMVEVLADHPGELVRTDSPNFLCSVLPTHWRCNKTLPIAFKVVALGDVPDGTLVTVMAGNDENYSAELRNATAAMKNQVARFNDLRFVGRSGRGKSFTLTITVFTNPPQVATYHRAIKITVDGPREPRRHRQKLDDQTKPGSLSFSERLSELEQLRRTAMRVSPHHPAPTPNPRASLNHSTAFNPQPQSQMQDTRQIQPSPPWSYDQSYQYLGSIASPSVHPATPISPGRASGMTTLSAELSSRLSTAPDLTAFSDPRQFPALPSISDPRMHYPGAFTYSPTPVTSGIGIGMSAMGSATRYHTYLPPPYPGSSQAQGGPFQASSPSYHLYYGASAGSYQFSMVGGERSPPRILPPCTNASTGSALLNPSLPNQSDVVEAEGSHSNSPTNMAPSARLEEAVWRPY
# Description: (§1)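 Cooperative gcPBM on 36-bp genomic probes with neighbouring ETS1 and RUNX1 sites. Recombinant human RUNX1 (2 nM) was incubated alone or with ETS1 (25 nM) and detected with anti-RUNX1 antibody plus Alexa488 secondary. Values are medians over 4 replicate spots; the RUNX1+ETS1 data were normalised to the RUNX1-only data. The probes sit in constant array flanks that are not printed.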
# ETS1 [3] = molecular target: T1, ETS1; experiment: ETS1 binding intensity (PBM fluorescence) in presence of RUNX1, normalised to ETS1-only experiment (arbitrary fluorescence units); higher = stronger binding; details: ETS1 concentration 1 nM; RUNX1 concentration 25 nM
# RUNX1 [4] = molecular target: RUNX1 (UniProt Q01196); experiment: RUNX1 binding intensity (PBM fluorescence) in presence of ETS1, normalised to RUNX1-only experiment (arbitrary fluorescence units); higher = stronger binding; details: RUNX1 concentration 2 nM; ETS1 concentration 25 nM
# Description: as §1
# 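Throughout, for RUNX1 binding intensity (PBM fluorescence) in presence of ETS1, normalised to RUNX1-only experiment: Full-length recombinant human ETS1 or RUNX1 bound to double-stranded 36-bp genomic probes on microarrays, detected by protein-specific primary antibody and Alexa488 secondary, spot fluorescence as median of four replicate spots.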
# 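Throughout, for RUNX1 binding intensity (PBM fluorescence), RUNX1 alone: Full-length recombinant human RUNX1 bound to double-stranded 36-bp genomic probes on a high-density microarray, scored as Alexa488 fluorescence per spot via anti-RUNX1 antibody, median of four replicate spots.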
Sequence,ETS1 binding intensity (ETS1 [1]),RUNX1 binding intensity (RUNX1 [2]),ETS1 binding intensity (ETS1 [3]),RUNX1 binding intensity (RUNX1 [4])
AGCCACATCCTCCCTTAGGTCTGACCGCAGCTTAAC,381,4190,2170,5430
CCTGCCGAGGAAGTCCCACGTCACTGCGGTTAGAGT,356,1670,2090,3000
CTGTCCCTAGCAGGATGTGGTTTGCACATTGCTGCT,3220,962,12500,4600
GCTCCTCCCGGATATAAAGCCCCAAACCACGCCACT,724,1140,1610,1410
TGGAACAATGCTGCTTCCTGTGGGTGTCCCCCGGCC,1140,698,1400,1330
CTGGGGATGTGTGACACTCAGAGAAACCACAAGGTG,495,1010,1390,1140
ACTTACAAAGGAAGTGACAGAACCACAGAAAAGACC,1230,732,2660,1240
CGGGGGCCAGGCTTCCTGTGGTGGGAGCGGCAGGCC,443,830,477,1350
GACGGCCCCAGCGGAAGTGGTTGCCTTGGTTTGCGC,9920,734,10300,2190
GTACGACAGCGGGTTCCGGTGACCACGAAGGCGGCA,404,938,467,1180
GCCTCCTCCCATTTCCTCCATGTGGTCAATCCAGTT,459,2070,731,3860
CTGTCCGCGACATCCGGGACCTGCGGGACCGCCGAT,1250,765,1470,1760
AAAAAGCCGGATGTGAAGGCTGTGGTTCTCAACCCG,2880,745,6480,1310
CAAGCTGGCAGGAAGCGCGGTGCAACCACAAGAGTC,1870,765,6690,1260
CCAAGTGTAAAACGGAAGCTCAACCACGAATCTTAC,1510,800,2960,1100
CGTGGCGGAAGCCGCGGGGACTGCGGGGGCGGAGTG,537,924,528,893
AACGACAAACCGGAAGTATGGTTTGCCGCCTGAAGC,17000,754,19500,1620
CCATTCTTCCGGTGGAGATGGCTGCGGCCGTGGCGG,568,714,588,2240
TACCAACAGGAATCTTTGGGGTCTAAACCGCAAACA,481,3800,2160,5090

Sequence,ETS1 binding intensity (ETS1 [1]),RUNX1 binding intensity (RUNX1 [2]),ETS1 binding intensity (ETS1 [3]),RUNX1 binding intensity (RUNX1 [4])
CGGCTGTTTTCCAGGATGTTGTGGTCATGGCGGTGT,1590,2920,6320,4090
AAATATAGTGCTAAAGGAAGTGGTTTTCATGCAACT,2380,670,4140,1080
GCCGCTGGGTAGGCGGAAGTAGCCGCAGGCATGGCA,5590,760,7400,1000
GGAACAGGAAAAGCCTCCGGCAGCCCCTGCGGGCGG,539,719,941,920
CGATTCCGGAGACAGGCCCCACCGTGCGGTAAACTG,550,835,810,931
TGCGCCGGAAGTGCATGAGCTGCCGATGTGGTGCTT,4760,715,5410,1220
CGGCCTCTTCCGGTCACCTGGCCCGTCGCGGTCCCG,1800,1040,1520,2290
CCCCGCCTCTTCCGCTTCTGTGGTCTGATCTGCCTG,704,1250,1040,3860
GAAACCCCATGGGCAGGATGTGGGTGAGCTGTCTGG,3380,742,5020,1280
GAAGCGCTGGGCGGAAGTGGCTGTGGCTTTGCCCTT,9200,735,14300,1620
CAGTCAAGAGGAAATTATAAACCACTGCCTCTTTGA,599,833,744,909
CCCCACCCAGACAGGAAACTGTGGCTTCTATCAGAT,3020,820,4660,1550
CCTGACTTCCTCCTCCCCCTCCCGCCACAATTCCGC,1240,1620,1620,2880
GTTATTCTCCCCTTCCTGTGGTGTGTTTTGATGGTA,702,1120,626,1590
CAGAACGGTCCCCGGAACACTGCGGTTCCCGCCTGG,357,1040,895,889
AGCACTTCCGTTTGGGCAGGGCTGCGGGCCGGAGGG,911,746,831,2130
AGCCCGGCTTCCGGCGCGTGCCGCTGCGGCTGCAGG,791,678,1030,1370
TGTCCACCTCTACGGAAGTGCGCCGCAGTCCGCCAG,1620,792,2370,908
